Only some compounds are listed: those with a hit (about 19% of all), similar ones and a draw of the others.
HT1080 IDH1KD tx – toxicity to HT-1080 IDH1 knockdown cells (counter line) | AID 686971 | Potency, µM (top dose mostly 46.1 µM), for the others: at the top dose activity, negative = toxicity, most hits filed as cytotoxic | 2% of 360,000 active | HT-1080 IDH1 knockdown viability, ATP luminescence, 48 h;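 note: 0% = DMSO wells and -100% = cell-free medium wells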
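Cytotoxicity counter-line: IDH1KD HT-1080, 48 h, CellTiter-Glo. Curves classed by r2, magnitude and activity.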
TDP1 cell noCPT – qHTS for Inhibitors of human tyrosyl-DNA phosphodiesterase 1 (TDP1): qHTS in cells in absence of CPT | DT40 Tdp1-/- hTDP1 cells, no CPT, ATP luminescence, 48 h | 15% of 420,000 active | Potency, µM (doses to about 46.2 µM), inactives show top-dose activity change, negative = growth inhibition, usual class: inhibitors; note: nearly all actives have a fitted effect of over 55% in size
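Camptothecin absent (DMSO only). Human TDP1-complemented DT40 knockout cells, 400 cells/well, 37 °C for minimum 48 hr; ATP measured via CellTiter-Glo, 30 min dark incubation, luminescence.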
TDP1 cell CPT – growth inhibition of DT40 Tdp1-/-;hTDP1 cells with camptothecin (screen for TDP1 inhibitors) | chicken DT40 Tdp1-/-;hTDP1 cells + 20 nM CPT, ATP luminescence, 48 h | Potency, µM (top dose mostly 46.2 µM), without a hit: at the top dose activity change, negative = growth inhibition, hits mostly inhibitors | 12% of 420,000 active | AID 686979; note: nearly all actives have a fitted effect of over 55% in size
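Chicken DT40 Tdp1-/- cells stably complemented with human TDP1 were seeded at 400 cells/well in medium containing 20 nM camptothecin, exposed to pin-transferred compounds, and grown at 37 °C for at least 48 hr. Viability was read as ATP luminescence.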
HT1080NT lethal – kills 2HG-producing HT-1080-NT fibrosarcoma cells; HT-1080-NT fibrosarcoma viability, CellTiter-Glo ATP luminescence, 48 h; AID 686970; 1.6% of 360,000 active; Potency, µM (highest dose often 46.1 µM), without a hit: at the top dose activity, negative = less viability, actives largely listed as cytotoxic;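 note: NT is the 2HG producing partner of a matched IDH1 knockdown line; 0% = DMSO-treated cells and -100% = media-only wells without cells; nearly all actives have a fitted effect of over 55% in size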
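HT-1080-NT fibrosarcoma cells (2HG-overproducing), 750 cells/well in RPMI with 5% FBS, dosed after 2 h and incubated 48 h at 37C. CellTiter-Glo luminescence normalized to DMSO and no-cell wells; concentration-response curves fitted and classed.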
KB-V1 MDR tox – KB-V1 MDR subline cytotoxicity; KB-V1 MDR cells viability, CellTiter-Glo, 72 h; Potency, µM (highest dose often 46.1 µM), most hits filed as cytotoxic; 3.4% of 400,000 active; note: nearly all actives have a fitted effect of over 60% in size
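Potencies derive from concentration-effect curves fitted to normalized luminescence (CellTiter-Glo) of KB-V1 cells treated for 72 h at 37 degrees C in phenol-red-free DMEM containing 10% FBS.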
KB-3-1 cytotox – KB-3-1 parental cell cytotoxicity; KB-3-1 viability, CellTiter-Glo ATP luminescence, 72 h; Potency, µM (titrated, usually from 46.1 µM), hits mostly cytotoxic; 1.4% of 400,000 active; AID 1347075; note: nearly all actives have a fitted effect of over 60% in size
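Viability of parental KB-3-1 cells, measured by CellTiter-Glo luminescence, followed a 72 h incubation at 37 °C with pinned compounds in phenol-red-free DMEM containing 10% FBS.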
An asterisk follows results filed as active; i = inactive; ? = inconclusive; / = no result given; [ ] = remark or other dose. Calls come from the whole dose curve; as a rule, active = well fitted curve in the direction sought with a large enough effect; inconclusive = small, poorly fitted or top-dose-only effect, or another doubt; inactive = no such curve, though single readings can be large; an effect the other way counts as inactive or inconclusive. Unless noted, % is set by controls: 0 for no effect and ±100 for the full control effect; potency is the fitted concentration of half-maximal effect.

SMILES	HT1080 IDH1KD tx	TDP1 cell noCPT	TDP1 cell CPT	HT1080NT lethal	KB-V1 MDR tox	KB-3-1 cytotox
OCCN1CCN(CC(O)COCCOc2ccc(Br)cc2)CC1 (configuration not stated)	1%	23µM*	?	-1%	i	i
O=C(c1ccc(Cl)c(S(=O)(=O)N2CCCC2)c1)N1CCCCC1	1%	?	-18%	6%	/	/
COc1ccc(-c2coc3c(C(=O)Nc4ccc(OC)nc4)cccc23)c(C)c1	?	21µM*	18µM*	?	i	i
COc1ccc(-c2ccc3[nH]c4c(c3c2)CCN2C(=O)[C@@H]([C@H](C)O)[C@@H](N(C)C(=O)Nc3ccc(F)cc3)C[C@@H]42)cc1	?	12µM*	?	?	16µM*	i
CCOC(=O)c1c(C)sc(Sc2ccc(Cl)cc2[N+](=O)[O-])c1OC	-12%	?	?	-3%	?	?
CC(C)(C)NC(=O)C[C@H]1C[C@H](C(=O)N2CCCCC2)[C@@]2(C)c3[nH]c4ccc(Cl)cc4c3CCN2C1=O	-14%	21µM*	23µM*	-12%	i	i
O=C(COC(=O)[C@@H]1CC(O)CN1S(=O)(=O)c1ccccc1[N+](=O)[O-])c1ccccc1 (some centres not stated)	-2%	-3%	-7%	-1%	?	i
O=C(c1cccs1)N1C[C@@H](n2cc(-c3ccc(F)cc3)nn2)[C@H](O)C[C@@H]1c1ccc(Cl)cc1	-15%	23µM*	13µM*	-5%	?	i
C=CCn1cccc(C(=O)Nc2ccc(N(C)C)cc2)c1=O	15%	1%	-7%	2%	i	i
CCOc1ccc(NC(=O)CSC2=Nc3ccccc3C3=NC(CC(=O)NCc4cccs4)C(=O)N23)cc1 (configuration not stated)	/	?	?	/	i	i
CCCC(C)(C)C(=O)N1CCC1(C)C(=O)Nc1ccc2c(c1)OCCO2 (configuration not stated)	25%	?	?	?	?	i
CCN(Cc1ccccc1)C(=O)CN1C(=O)NC(CC)(c2ccc(F)cc2)C1=O (configuration not stated)	-5%	?	-4%	-2%	i	i
COc1ccc([C@H]2CC(=O)C=C(c3ccc(Br)c4ccccc34)C2)cc1	0%	-2%	-4%	-6%	i	i
CC1CCN(C(=O)Nc2cccc(NC(=O)N3CCC(C)CC3)c2)CC1	4%	5.2µM*	-6%	-2%	i	?
O=C(c1ccc(Cl)c(S(=O)(=O)N2CCOCC2)c1)N1CCN(c2ccccn2)CC1	8%	?	-3%	8%	i	i
Cc1cccc(NC(=O)C2CCN(c3ncnc4c3nc3n4CCCCC3)CC2)n1	-15%	-29%	?	-2%	?	i
CN(C)c1ccc(/C=C/c2ccnc3c(O)ccc(O)c23)cc1	/	-12%	-18%	/	i	i
CC[C@H]1OC(=O)[C@H](C)[C@@H](O[C@H]2C[C@@](C)(OC)[C@@H](O)[C@H](C)O2)[C@H](C)[C@@H](O[C@@H]2O[C@H](C)C[C@H](N(C)C)[C@H]2O)[C@](C)(O)C[C@@H](C)[C@@H]2N[C@@H](COCCOC)O[C@@H]([C@H]2C)[C@]1(C)O	/	-9%	-5%	/	/	/
COc1cc(C(=S)N2CCCC2)cc(OC)c1OS(=O)(=O)c1ccc(NC(C)=O)cc1	-6%	?	?	-3%	i	i

Screens from PubChem BioAssay.
